Laboratory results: the supplement of paper PMC6555819

test system: VDR:RXRa (NR concentration 270 nM, RXRa partner concentration 90 nM); assay: PBM binding z-score (relative to random genomic background probes); higher = stronger binding; sequences stand for … in GC…GCGATTGACAGCGTAGAATGAAGG
Procedure: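 Protein-binding microarray (Agilent 4x180K custom design, double-stranded 60-nt probes: 5' GC cap, 34-nt variable region, 24-nt constant primer region; full probe sequence given). Purified or IVT nuclear receptor:RXRα heterodimers (3:1 NR:RXRα, mostly 270:90 nM) or homodimers were incubated for 1 h in PBS with 2% milk and no ligand, then detected with Alexa488 antibodies. Fluorescence from o1-orientation probes (~5 replicates averaged) was converted to z-scores against 500 random hg19 background probes. Variable regions are seed direct-repeat (DR0–DR5) sites, all their single-nucleotide variants and half-site ablations.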

| Sequence | PBM binding z-score |
| --- | --- |
| GCTTGTAGATCAAGGTAAAGAAAGACTAAGCTAA | -0.118 |
| CCTGCTAGCTCAATGGTCAGCTAAAGCAGCTCGC | -0.686 |
| AGAATGAGGTTAAGATCAGGGAAACAGAATACAT | 1.19 |
| ACATACGGGTCAACGAGGTTATAGCACGCGTATA | 7.57 |
| TTACCAAGCTGAAAGGTCGTTGATGCACGCCTTG | 1.07 |
| ATCTCTAGGCAAGACTCAGTTCAGTGAAGAACGC | -0.0651 |
| CCTCGGAGGGCAGAAGGTCAGAGCTGTCCGCTTT | 1.17 |
| CGAACTAGATCATCCAGGACAGTGAATACATTGA | 0.286 |
| CTCGAAAGGTCGGTTGACGTGAGTATACGGATAA | 1.02 |
| TTACCAAGGTGAAAGCTCGTTGATGCACGCCTTG | -0.288 |
| GATGCAGGGTCAGCTAGAGGCCAGAGTATGGAAA | 3.11 |
| CGCCCAAGGTCAAGGTCAGTGAAAGAGACTCGAA | 4.61 |
| CCTGCTAAGTCATGGTCAGCTAATCTACAGTATG | -0.252 |
| ATCTCTAGGTAAAGTTCTGTGAAAGATCGATAGA | 0.335 |
| TCGAGTAGGTTAGCAATGGGGCATTCAGCTTTCT | -0.142 |
| ACATGTAGGTTAAGGGTCATTCAGGTTGGTTCGC | 5.84 |
| GTACCAAGGTGAATAGGTCGTAGATGAGTAGGCG | 0.667 |
| TAGCCTAGATCATGGGCCAGTATACCACGCGAAC | -0.59 |
| GCTTACGGGTCAAAGGTTCTAGCATGAATAGAAT | 4.42 |
| ATCGAAAGGTCGTGAGGTGAGTAAACAGAAAGGC | 3.3 |

| Sequence | PBM binding z-score |
| --- | --- |
| TGAATGAGGTTACAAGATCAGGGAACGTTGCAAA | 0.984 |
| ATAAGTAGGTTAGCTGGGGTCATTCAGACTAGGC | 5.98 |
| CCTACTGAGCCAAAGGTCATTGATTCCAATGCTC | 4.81 |
| ATTAGTTGGTCAGCTGAGGTCACACACAATTCGG | 4.76 |
| TCTAGATGGTCAAAGGTCACACACTCGAAATGCG | 5.33 |
| AGAATTAGGTTAAGATCAGGGAAACAGAATACAT | 0.418 |
| ATCACTAGGTAAAGTTCAGTGAAAGATCGATAGA | 1.21 |
| CCTAGTTGGTCAGGAGTTCACACACCGGATATGA | 3.54 |
| AGAATGAGGTTACCAATGATCAGGGAAACGCTTG | 1.18 |
| GCTTGTAGATCAAGGTTAAGAACGACTAAGCTAA | 0.288 |
| CCCACTGGGCCATCAGGTCATTGATATCAACGTT | 1.89 |
| TGTCAAAGTTCAAACGTAACGTAAGTATCCACAC | 4.68 |
| GATACAGGGTCAAGGCCAAAGTACGCGTATTGAT | 4.44 |
| CAAACTCGGTCACCGGAAGGTCAAAGTCCGCATG | 4.77 |
| GCTGCTAGGTAAACTGATGGTCAGCTAAAGCTCG | -0.576 |
| CCTACTGGGCCATCAGGTCTTTGATATCAACGTT | -0.244 |
| GCAGACAGGTGAAACGCAGGTAACTAAGGGTGGC | -0.407 |
| TCTATTAGTTGATTAGGGCAATCGAAACAGCGGA | 0.607 |
| CGTACAAGGTCAAGGTCAGTGAAAGAGACTCGAA | 4.98 |
| CAAACTAGGTCAAGAGGTGAAAGTCCGCTTCCCG | 2.93 |
